# Screening results: PubChem BioAssay, National Center for Advancing Translational Sciences (NCATS)
# HADH2 inhib: blocks human hydroxyacyl-CoA dehydrogenase type II. Potency, µM (titrated, usually from 57.1 µM), for inactives: top-dose activity change, negative = inhibition, actives largely listed as inhibitors. Q99714. AID 886. recombinant HADH2, NADH fluorescence, beta-hydroxybutyryl-CoA. 73,000 compounds, 3.4% hits; further: potency means the concentration at half of the fitted maximal effect; on the % scale 0 is the no-effect control and ±100 the full control effect; nearly all actives have a fitted effect of over 60% in size
# Target sequence (Q99714 whole entry, looked up, one chain of several): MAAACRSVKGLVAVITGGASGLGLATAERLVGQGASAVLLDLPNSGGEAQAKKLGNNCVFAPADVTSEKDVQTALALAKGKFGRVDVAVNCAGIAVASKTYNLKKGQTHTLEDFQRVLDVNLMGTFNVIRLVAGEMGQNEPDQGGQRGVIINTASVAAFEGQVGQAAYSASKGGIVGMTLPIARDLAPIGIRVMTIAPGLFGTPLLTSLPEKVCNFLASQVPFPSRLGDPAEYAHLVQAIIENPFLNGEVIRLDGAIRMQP
#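 Buffer 100 mM Tris-HCl pH 9.0/0.01% Tween-20; HADH2 20 nM; NAD+ 1 mM; beta-hydroxybutyryl-CoA 90 uM (all final). 15 min cpd preincubation, RT.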
# HSD17B inhib: inhibitors of human HSD17B10 dehydrogenase; 75,000 compounds, 7.6% hits; Q99714; Potency, µM (top dose mostly 57.1 µM), without a hit: at the highest dose activity change, negative = inhibition, most hits filed as inhibitors; AID 893; recombinant HSD17B10, NADH fluorescence kinetic;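 further: the protocol describes HADH2 (HSD17B10) and not the HSD17B4 of the title; potency means the concentration at half of the fitted maximal effect; on the % scale 0 is the no-effect control and ±100 the full control effect; nearly all actives have a fitted effect of over 70% in size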
#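 His-tagged E. coli-expressed HADH2 at 20 nM in 100 mM Tris-HCl pH 9.0 with 0.01 % Tween-20, preincubated 15 min with compound at room temperature. Reaction with 1 mM NAD+ and 90 uM beta-hydroxybutyryl coenzyme A; NADH fluorescence (360/450 nm) read kinetically over 4 min, last minus first point.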
# 4MU fluor: compound fluoresces in the 4-MU spectral region; compound autofluorescence, 340/450 nm, 4-MU equivalents; active compounds read high; max dye-equivalent concentration, M; 59,000 compounds, 11% hits; AID 589; in the data active means max dye-equivalent concentration above about 10 nM; inconclusive means mostly about 1.1 nM to 9.6 nM
#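 Compounds in 100 mM Tris, pH 8.0, sat 15 min at room temperature before fluorescence was read at 340 nm excitation/450 nm emission; a per-plate six-point 4-MU standard curve converted signals to dye-equivalent concentration at each compound concentration.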
# CRE Fsk mod: CRE-bla signaling modulation under forskolin stimulation | 71,000 compounds, 2.5% hits | Potency, µM (doses to about 38.2 µM), for the others: at the highest dose activity change, negative = inhibition, hits mostly activators | AID 662 | CHO CRE-bla reporter (cAMP response element driving beta-lactamase), forskolin EC10, beta-lactamase ratio; active means well fitted activation curve with a large enough effect in the signal ratio, with a control signal flat, not every such curve was filed as active; inconclusive means small, poorly fitted or top-dose-only effect, or effect the other way, or a change in a side signal; the % refers to the signal ratio; further: potency means the concentration at half of the fitted maximal effect; % of control where 0% means no effect
#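 Modulation of forskolin signalling: compounds in titration series added with EC10 NKH 477 to CHO cells carrying a CRE-driven beta-lactamase reporter, 3 h, 37C. CCF4 FRET ratio (460/530 nm, ex 405 nm) gives %activity and AC50.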
# A350 fluor: compounds fluorescent in Alexa 350 spectral region | Compound autofluorescence, 340/450 nm, Alexa 350 dye-equivalents; active compounds read high | max dye-equivalent concentration, M | 59,000 compounds, 11% hits; in the data active means max dye-equivalent concentration above about 10 nM; inconclusive means mostly about 1.1 nM to 9.6 nM
# AID923: qHTS Assay for Allosteric/Competitive Inhibitors of Caspase-1: Spectroscopic Profiling in AFC Spectral Region; compound fluorescence, AFC spectral region (405/520 nm); Potency, µM (series often up to 57.5 µM), without a hit: at the top dose fluorescence increase, most hits filed as activators; 75,000 compounds, 1.1% hits; AID 923, 2007; further: potency means the concentration at half of the fitted maximal effect; 0% is about no effect
#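 Baseline compound fluorescence (AFC region, 405 nm ex/520 nm em) taken from the intercept of kinetic reads with 50 nM caspase-1 and 5 uM Ac-WEHD-AFC; normalized to an on-plate AFC standard curve; compounds titrated up to 57 uM.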
# Numbers without * were called inactive; i = inactive; ? = inconclusive; · = not tested or not shown; [ ] = another dose, or the depositor's remark. Only some compounds are listed: those with a hit (about 14% of all), similar ones and a draw of the others. Unless noted, the call rests on the fitted dose curve; in most records, active means well fitted curve in the direction sought with a large enough effect; inconclusive means small, poorly fitted or top-dose-only effect, or another doubt; inactive means no such curve, though single readings can be large; an effect the other way counts as inactive or inconclusive.
SMILES,HADH2 inhib,HSD17B inhib,4MU fluor,CRE Fsk mod,A350 fluor,AID923
Cc1nc2cnc(N3CCN(C)CC3)nc2n(CCc2ccccc2)c1=O,12.1%,31.6µM*,?,?,?,8.3%
Cc1cnc(CNc2nc(-c3ccc(C(=O)N(C)C)cc3)nc3ccccc23)cn1,12.2%,-5.9%,i,7.94µM*,i,0.1%
FC(F)(F)c1ccccc1-c1nc(Nc2ccncc2)c2ccccc2n1,-13.2%,31.6µM*,i,?,i,0.5%
Cc1cc2c(C)nc(-c3ccccc3)nc2o1,14.3%,5.0%,i,0.398µM*,i,2.4%
CC(=O)Nc1nonc1NC(=O)CSc1nc2ccccc2o1,10.9%,-7.7%,i,?,i,1.0%
COc1cc(NC(=O)c2cc3ccccc3o2)c(OC)cc1Br,-20.5%,?,·,·,·,3.3%
CCOC(=O)c1ccccc1NC1CC(=O)N(c2ccccc2C)C1=O (configuration not stated),195.9%,?,2.25e-07M*,-3.3%,2.78e-07M*,1.6%
COc1ccccc1-c1noc(-c2cc(OC)c(OC)c(OC)c2)n1,10.7%,?,i,6.31µM*,?,-0.7%
CCCC(=O)Nc1cc2c(cc1C(=O)c1ccccc1)OCCO2,-11.4%,-8.1%,i,-0.7%,i,-1.1%
O=c1c(-c2ccc3c(c2)OCCO3)coc2c(CN3CCOCC3)c(O)ccc12,3.3%,?,8.86e-08M*,-9.4%,1.18e-07M*,-0.6%
NCCCCCNC(=O)/C=N\O,13.2%,10.1%,i,-0.9%,i,-1.6%
CCn1c(C(=O)NCc2cccnc2)cc2sc(Cl)cc21,17.8%,0.2%,·,·,·,0.3%
CCS(=O)(=O)NCCc1cc2cc(C)c(C)cc2[nH]c1=O,-14.7%,31.6µM*,?,-10.5%,?,0.5%
COC(=O)C/C=C\[C@H](C)[C@@H](OCc1ccccc1Br)C(C)C,-6.1%[11.4 µM],4.2%[11.4 µM],·,·,·,-2.3%[11.5 µM]
CC(C)CO/N=C1/C[C@@H](O)[C@@H](O)[C@@H]2[C@@H]3C(=O)N(C(C)(C)C)C(=O)[C@H]3CC[C@@H]12,2.3%[11.4 µM],-1.2%[11.4 µM],·,·,·,-1.1%[11.5 µM]
COC(=O)c1ccccc1NC(=O)c1noc2c1CCCC2,-3.5%,37.0%,i,?,i,-1.5%
COc1cc(C(=O)Nc2cccc3ncccc23)cc(OC)c1OC,-3.8%,25.1µM*,5.08e-07M*,?,5.72e-07M*,0.7%
CCOC(=O)c1c(N)sc2c(OC)c(Br)ccc12,3.7%,-15.5%,·,?,·,-1.2%
COc1ccccc1N1CCN(C(=O)Cn2nc(C(F)(F)F)c3c2CCC3)CC1,15.8%,5.1%,i,-17.6%,i,0.5%
COc1ccc(NC(=O)Nc2cccs2)cc1OC,?,?,i,8.3%,i,0.4%
CCCn1c(=O)c(C)cn2nc(N)nc12,-82.6%,25.1µM*,·,12.6µM*,·,-3.2%
Cc1noc(C)c1-c1nc(N(C)C)c2ccccc2n1,3.98µM*,?,i,?,i,0.7%
COc1ccccc1C1CC(c2ccc(C)cc2)Nc2ncnn21 (configuration not stated),1.7%,2.6%,i,-0.5%,?,-0.3%
Cc1cccc(NS(=O)(=O)c2ccc(Oc3ccccc3)cc2)n1,-11.2%,31.6µM*,i,2.2%,i,0.1%
Cc1nn(CCc2nc(-c3ccco3)cs2)c2[nH]c(=O)cc(C(F)(F)F)c12,1.58µM*,25.1µM*,i,0.501µM*,i,0.1%
CCN(CC)CCCN(Cc1cc2cc(OC)ccc2[nH]c1=O)C(=O)Nc1ccccc1,-5.5%,25.1µM*,2.11e-07M*,-3.6%,2.49e-07M*,0.9%
COc1ccc2[nH]c(=O)c(CN(CCN(C)C)C(=O)NCc3ccccc3)cc2c1,-29.8%,31.6µM*,2.71e-07M*,-4.3%,2.56e-07M*,0.0%
CCc1cc2c(=O)c(-c3nc4ccccc4n3C)c(C(C)C)oc2c(CN2CCN(C)CC2)c1O,?,25.1µM*,·,7.0%,·,5.8%
Cc1nc2cnc(Oc3cccc(Cl)c3)nc2n(C[C@H]2CCCO2)c1=O,4.9%,2.2%,i,?,i,2.6%
CCN1CCN(c2ncnc3c2sc2nc(N4CCOCC4)c4c(c23)CCC4)CC1,-21.5%,31.6µM*,i,5.7%,i,1.2%
